Measurements published in PubChem BioAssay AID1159580 (chemical genetic matrix, 2015).
Where “and” joins values, the source holds several entries; their conditions need not be identical. Identical values can stand only once. About 2,000 (36%) of roughly 5,500 compounds were called active. Inconclusive results (about 18%) are left out. The list shows a part of the results. Unmarked numbers belong to inactive results. Cut-off read from the data, not from the text of the source: active = normalized growth mostly below about 0.91 (no sharp cut-off); inconclusive = no clear call, values can overlap the other calls; inactive = mostly above about 0.92.

Assay: chemical genetic growth profiling, strain panel (AID 1159580);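 note: tested at 20 µM; growth read once vehicle control cultures reached saturation at 30 °C; 1 = growth at the plate median or of vehicle wells; lower values mean less growth of the strain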
Details: S. cerevisiae deletion strains, growth OD

C/C=C(\C)C(=O)O[C@@H]1c2c(ccc3ccc(=O)oc23)OC(C)(C)[C@@H]1OC(C)=O
normalized growth (locus YAL013W, strain DEP1, stronger effect = lower value): 1.01
normalized growth (locus YAL021C, strain ccr4, stronger effect = lower value): 1.01
normalized growth (locus YAL026C, strain drs2, stronger effect = lower value): 0.989
normalized growth (locus YAL030W, strain snc1, stronger effect = lower value): 0.996
normalized growth (locus YBL061C, strain skt5, stronger effect = lower value): 0.994
normalized growth (locus YBR009C, strain hhf1, stronger effect = lower value): 1.03
normalized growth (locus YBR021W, strain FUR4, stronger effect = lower value): 1.03
normalized growth (locus YBR023C, strain chs3, stronger effect = lower value): 0.987
normalized growth (locus YBR171W, strain sec66, stronger effect = lower value): 0.98
normalized growth (locus YBR229C, strain ROT2, stronger effect = lower value): 0.995
normalized growth (locus YBR231C, strain swc5, stronger effect = lower value): 1
normalized growth (locus YBR279W, strain paf1, stronger effect = lower value): 1.01
normalized growth (locus YCL011C, strain gbp2, stronger effect = lower value): 1.01
normalized growth (locus YCL016C, strain dcc1, stronger effect = lower value): 0.993
normalized growth (locus YCL029C, strain bik1, stronger effect = lower value): 1.03
normalized growth (locus YCL061C, strain MRC1, stronger effect = lower value): 0.985
normalized growth (locus YCL069W, strain vba3, stronger effect = lower value): 1.01
normalized growth (locus YCR088W, strain abp1, stronger effect = lower value): 0.996
normalized growth (locus YDL005C, strain med2, stronger effect = lower value): 0.981
normalized growth (locus YDL035C, strain GPR1, stronger effect = lower value): 0.995
normalized growth (locus YDL040C, strain nat1, stronger effect = lower value): 0.998
normalized growth (locus YDL074C, strain BRE1, stronger effect = lower value): 1
normalized growth (locus YDL101C, strain DUN1, stronger effect = lower value): 1.01
normalized growth (locus YDL134C, strain PPH21, stronger effect = lower value): 0.974
normalized growth (locus YDL185W, strain tfp1, stronger effect = lower value): 1.02
normalized growth (locus YDL192W, strain arf1, stronger effect = lower value): 0.992
normalized growth (locus YDR001C, strain nth1, stronger effect = lower value): 1.01
normalized growth (locus YDR069C, strain doa4, stronger effect = lower value): 1
normalized growth (locus YDR101C, strain arx1, stronger effect = lower value): 1.03
normalized growth (locus YDR137W, strain rgp1, stronger effect = lower value): 0.842 (active)
normalized growth (locus YDR150W, strain NUM1, stronger effect = lower value): 0.997
normalized growth (locus YDR159W, strain sac3, stronger effect = lower value): 0.989
normalized growth (locus YDR162C, strain NBP2, stronger effect = lower value): 0.983
normalized growth (locus YDR195W, strain ref2): 1.06
normalized growth (locus YDR297W, strain sur2, stronger effect = lower value): 0.995
normalized growth (locus YDR318W, strain mcm21, stronger effect = lower value): 0.974
normalized growth (locus YDR334W, strain swr1, stronger effect = lower value): 1
normalized growth (locus YDR335W, strain msn5, stronger effect = lower value): 1.02
normalized growth (locus YDR388W, stronger effect = lower value): 1
normalized growth (locus YDR392W, strain spt3, stronger effect = lower value): 0.762
normalized growth (locus YDR502C, strain sam2, stronger effect = lower value): 0.991
normalized growth (locus YEL003W, strain gim4, stronger effect = lower value): 1.01
normalized growth (locus YEL037C, strain rad23, stronger effect = lower value): 1.01
normalized growth (locus YEL061C, strain CIN8 (second series), stronger effect = lower value): 1
normalized growth (locus YEL061C, strain CIN8, stronger effect = lower value): 0.991
normalized growth (locus YER015W, strain faa2, stronger effect = lower value): 1.01
normalized growth (locus YER016W, strain bim1, stronger effect = lower value): 0.993
normalized growth (locus YER110C, stronger effect = lower value): 1.01
normalized growth (locus YER111C, strain swi4, stronger effect = lower value): 0.994
normalized growth (locus YER155C, strain BEM2 (second series), stronger effect = lower value): 1.03
normalized growth (locus YER155C, strain BEM2, stronger effect = lower value): 1.01
normalized growth (locus YER167W, strain BCK2, stronger effect = lower value): 0.997
normalized growth (locus YFR010W, strain ubp6, stronger effect = lower value): 1.02
normalized growth (locus YGL078C, strain dbp3, stronger effect = lower value): 1
normalized growth (locus YGL086W, strain mad1, stronger effect = lower value): 1.05
normalized growth (locus YGL167C, strain pmr1, stronger effect = lower value): 0.984
normalized growth (locus YGL173C, strain kem1, stronger effect = lower value): 0.991
normalized growth (locus YGL227W, strain vid30, stronger effect = lower value): 0.991
normalized growth (locus YGL240W, strain doc1, stronger effect = lower value): 0.985
normalized growth (locus YGL248W, strain PDE1, stronger effect = lower value): 0.993
normalized growth (locus YGL253W, strain hxk2, stronger effect = lower value): 0.963
normalized growth (locus YGR078C, strain PAC10, stronger effect = lower value): 1
normalized growth (locus YGR135W, strain pre9, stronger effect = lower value): 0.987
normalized growth (locus YGR252W, strain gcn5, stronger effect = lower value): 1
normalized growth (locus YHR013C, strain ard1, stronger effect = lower value): 0.971
normalized growth (locus YHR027C, strain rpn1, stronger effect = lower value): 1
normalized growth (locus YHR030C, strain SLT2, stronger effect = lower value): 0.996 and 0.998
normalized growth (locus YHR079C, strain IRE1 (second series), stronger effect = lower value): 0.998
normalized growth (locus YHR079C, strain IRE1, stronger effect = lower value): 1.01
normalized growth (locus YHR094C, strain hxt1, stronger effect = lower value): 1
normalized growth (locus YHR129C, strain ARP1, stronger effect = lower value): 1
normalized growth (locus YHR142W, strain chs7, stronger effect = lower value): 0.987
normalized growth (locus YHR200W, strain rpn10, stronger effect = lower value): 1.02
normalized growth (locus YIL066C, strain RNR3, stronger effect = lower value): 0.992
normalized growth (locus YIL073C, strain SPO22, stronger effect = lower value): 0.989
normalized growth (locus YIL125W, strain kgd1, stronger effect = lower value): 1.01
normalized growth (locus YIR030C, strain dcg1, stronger effect = lower value): 0.994
normalized growth (locus YJL092W, strain hpr5, stronger effect = lower value): 0.99
normalized growth (locus YJL095W, strain BCK1 (second series), stronger effect = lower value): 0.994
normalized growth (locus YJL095W, strain BCK1, stronger effect = lower value): 0.956 and 1.05
normalized growth (locus YJL115W, strain asf1, stronger effect = lower value): 0.995
normalized growth (locus YJL129C, strain trk1, stronger effect = lower value): 0.953
normalized growth (locus YJL134W, strain LCB3, stronger effect = lower value): 0.996
normalized growth (locus YJL154C, strain vps35, stronger effect = lower value): 1.01
normalized growth (locus YJL164C, strain tpk1, stronger effect = lower value): 1
normalized growth (locus YJL166W, strain qcr8, stronger effect = lower value): 0.968
normalized growth (locus YJL168C, strain set2, stronger effect = lower value): 1.01
normalized growth (locus YJL187C, strain SWE1 (second series), stronger effect = lower value): 1
normalized growth (locus YJL187C, strain SWE1, stronger effect = lower value): 0.991
normalized growth (locus YJR043C, strain POL32, stronger effect = lower value): 1.02
normalized growth (locus YJR066W, strain TOR1, stronger effect = lower value): 0.958
normalized growth (locus YJR075W, strain HOC1, stronger effect = lower value): 0.993
normalized growth (locus YKL009W, strain mrt4, stronger effect = lower value): 0.997
normalized growth (locus YKL068W, stronger effect = lower value): 1.01
normalized growth (locus YKL085W, strain MDH1 (second series), stronger effect = lower value): 0.991
normalized growth (locus YKL085W, strain MDH1, stronger effect = lower value): 0.991
normalized growth (locus YKL160W, strain elf1, stronger effect = lower value): 0.939
normalized growth (locus YKR001C, strain vps1, stronger effect = lower value): 1.02
normalized growth (locus YKR026C, strain gcn3, stronger effect = lower value): 0.996
normalized growth (locus YKR091W, strain srl3, stronger effect = lower value): 0.996
normalized growth (locus YLL001W, strain dnm1, stronger effect = lower value): 0.972
normalized growth (locus YLL026W, stronger effect = lower value): 0.992
normalized growth (locus YLL041C, strain sdh2, stronger effect = lower value): 0.998
normalized growth (locus YLR027C, strain aat2, stronger effect = lower value): 0.992
normalized growth (locus YLR039C, strain RIC1, stronger effect = lower value): 0.946
normalized growth (locus YLR058C, strain SHM2, stronger effect = lower value): 0.995
normalized growth (locus YLR102C, strain apc9, stronger effect = lower value): 1.01
normalized growth (locus YLR113W, strain HOG1, stronger effect = lower value): 1.01
normalized growth (locus YLR221C, strain rsa3, stronger effect = lower value): 0.971
normalized growth (locus YLR258W, strain gsy2, stronger effect = lower value): 0.997
normalized growth (locus YLR262C, strain YPT6 (second series), stronger effect = lower value): 0.846 (active)
normalized growth (locus YLR262C, strain YPT6, stronger effect = lower value): 0.913
normalized growth (locus YLR268W, strain sec22, stronger effect = lower value): 1.02
normalized growth (locus YLR320W, strain mms22, stronger effect = lower value): 0.943
normalized growth (locus YLR330W, strain CHS5, stronger effect = lower value): 1.01
normalized growth (locus YLR342W, strain FKS1 (second series), stronger effect = lower value): 1.01
normalized growth (locus YLR342W, strain FKS1, stronger effect = lower value): 0.998
normalized growth (locus YLR357W, strain rsc2, stronger effect = lower value): 1.04
normalized growth (locus YLR370C, strain arc18, stronger effect = lower value): 0.996
normalized growth (locus YLR371W, strain rom2, stronger effect = lower value): 1.02
normalized growth (locus YLR384C, strain iki3, stronger effect = lower value): 0.988
normalized growth (locus YLR418C, strain cdc73, stronger effect = lower value): 0.97
normalized growth (locus YML016C, strain PPZ1, stronger effect = lower value): 0.995
normalized growth (locus YML032C, strain rad52, stronger effect = lower value): 0.99
normalized growth (locus YML120C, strain ndi1, stronger effect = lower value): 0.993
normalized growth (locus YML124C, strain tub3, stronger effect = lower value): 0.988
normalized growth (locus YMR058W, strain fet3, stronger effect = lower value): 1
normalized growth (locus YMR078C, strain ctf18, stronger effect = lower value): 1
normalized growth (locus YMR125W, strain sto1, stronger effect = lower value): 0.967
normalized growth (locus YMR129W, stronger effect = lower value): 0.992
normalized growth (locus YMR205C, strain PFK2, stronger effect = lower value): 0.919
normalized growth (locus YMR223W, strain ubp8, stronger effect = lower value): 0.979
normalized growth (locus YMR231W, strain pep5, stronger effect = lower value): 0.998
normalized growth (locus YMR307W, strain GAS1, stronger effect = lower value): 0.929
normalized growth (locus YNL067W, strain RPL9B, stronger effect = lower value): 0.997
normalized growth (locus YNL071W, strain lat1, stronger effect = lower value): 0.963
normalized growth (locus YNL153C, strain GIM3, stronger effect = lower value): 1.02
normalized growth (locus YNL183C, strain NPR1, stronger effect = lower value): 0.996
normalized growth (locus YNL209W, strain ssb2, stronger effect = lower value): 1
normalized growth (locus YNL233W, strain BNI4, stronger effect = lower value): 1.02
normalized growth (locus YNL248C, strain rpa49, stronger effect = lower value): 0.956
normalized growth (locus YNL250W, strain rad50, stronger effect = lower value): 1.02
normalized growth (locus YNL271C, strain bni1, stronger effect = lower value): 1
normalized growth (locus YNL298W, strain CLA4, stronger effect = lower value): 1.01
normalized growth (locus YNL307C, strain MCK1, stronger effect = lower value): 1
normalized growth (locus YNL322C, strain KRE1 (second series), stronger effect = lower value): 0.991
normalized growth (locus YNR049C, strain mso1, stronger effect = lower value): 0.992
normalized growth (locus YNR052C, strain pop2, stronger effect = lower value): 0.995
normalized growth (locus YOL006C, strain TOP1, stronger effect = lower value): 1.04
normalized growth (locus YOL012C, strain htz1): 1.21
normalized growth (locus YOL147C, strain pex11, stronger effect = lower value): 0.996
normalized growth (locus YOR001W, strain rrp6, stronger effect = lower value): 1.02
normalized growth (locus YOR061W, strain CKA2, stronger effect = lower value): 0.99
normalized growth (locus YOR069W, strain VPS5, stronger effect = lower value): 0.995
normalized growth (locus YOR070C, strain gyp1, stronger effect = lower value): 0.999
normalized growth (locus YOR080W, strain dia2, stronger effect = lower value): 1.01
normalized growth (locus YOR083W, strain WHI5, stronger effect = lower value): 0.953
normalized growth (locus YOR106W, strain vam3, stronger effect = lower value): 0.977
normalized growth (locus YOR136W, strain idh2, stronger effect = lower value): 1.03
normalized growth (locus YOR144C, strain elg1, stronger effect = lower value): 1.01
normalized growth (locus YOR184W, strain ser1, stronger effect = lower value): 0.959
normalized growth (locus YOR231W, strain MKK1, stronger effect = lower value): 0.991
normalized growth (locus YOR265W, strain rbl2, stronger effect = lower value): 0.991
normalized growth (locus YOR270C, strain vph1, stronger effect = lower value): 0.912
normalized growth (locus YOR290C, strain snf2, stronger effect = lower value): 0.972
normalized growth (locus YOR316C, strain cot1, stronger effect = lower value): 0.999
normalized growth (locus YPL051W, strain arl3, stronger effect = lower value): 0.96
normalized growth (locus YPL055C, strain LGE1, stronger effect = lower value): 1
normalized growth (locus YPL078C, strain atp4, stronger effect = lower value): 0.972
normalized growth (locus YPL106C, strain sse1, stronger effect = lower value): 1.04
normalized growth (locus YPL240C, strain hsp82, stronger effect = lower value): 1
normalized growth (locus YPL241C, strain CIN2, stronger effect = lower value): 0.986
normalized growth (locus YPL256C, strain CLN2, stronger effect = lower value): 0.99
normalized growth (locus YPR119W, strain clb2, stronger effect = lower value): 0.993
normalized growth (locus YPR141C, strain kar3, stronger effect = lower value): 1.01
normalized growth (locus YPR163C, strain tif3, stronger effect = lower value): 0.996
normalized growth (locus YPR167C, strain met16, stronger effect = lower value): 0.99
normalized growth (strain wtn01, stronger effect = lower value): 1.05
